Among the test systems are HCT-15 colon; HT29 colon; SNB-75 CNS; SNB-19 CNS; U251 CNS; PC-3 prostate; SK-MEL-5 melanoma; UACC-62 melanoma; LOX IMVI melanoma; SK-MEL-28 melanoma; SK-MEL-2 melanoma; EKVX NSCLC; SN12C renal; UO-31 renal; TK-10 renal; ACHN renal; CAKI-1 renal; A498 renal; CCRF-CEM leukemia; MOLT-4 leukemia.
Holding throughout (assay): NCI-60 one-dose screen, 48 h (100 = growth as untreated, 0 = no growth, -100 = all killed)
Holding throughout (conditions): 10 µM unless noted

The panel holds about 83,000 compounds, 20% with a hit somewhere; the sample as a whole holds those more often.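 The test compound was applied at a single concentration to cells in 96-well plates for 48 hours, and percent growth was recorded.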 Values without a mark were called inactive. Calls of active or inactive are those of the source. How the source made its calls: active means growth percent below 10; inactive means the rest.

As to `O=C1Nc2ccc(C(=O)O)cc2/C1=N/c1nnc(Sc2ccccc2)s1`, the growth is 104% in the test on HCT-15 colon; 115% with HT29 colon; 94.2% in the test with SNB-75 CNS; 102% with SNB-19 CNS; 98% in the test with U251 CNS; 104% in the test with PC-3 prostate. Moreover, the growth with SK-MEL-5 melanoma was 104%; in the test with UACC-62 melanoma, 99%; in the test on LOX IMVI melanoma it was 96.3%; with SK-MEL-28 melanoma it was 112%; in the test on SK-MEL-2 melanoma, 112%; in the test with EKVX NSCLC, 104%. Further, the growth was 96.9% in the test with SN12C renal; 84.3% in the test with UO-31 renal; 106% with TK-10 renal; 98.4% with ACHN renal; 85.9% in the test with CAKI-1 renal; 86.8% in the test with A498 renal. Also, the results for the growth in the test with CCRF-CEM leukemia and with MOLT-4 leukemia were 99.7% and 105%, respectively.
For `Nc1ncnc2c1C(c1ccccc1)c1ccc3ccccc3c1O2` (stereo not given), the growth is 96.5% with HCT-15 colon; 92.5% in the test on HT29 colon; 64.7% in the test with SNB-75 CNS; 80.7% with SNB-19 CNS; 86.4% in the test with U251 CNS; 70.5% in the test with PC-3 prostate. In addition, the growth in the test on SK-MEL-5 melanoma was 77.7%; with UACC-62 melanoma, 68.5%; with LOX IMVI melanoma it was 72.1%; in the test on SK-MEL-28 melanoma, 103%; in the test with SK-MEL-2 melanoma it was 91.1%; with EKVX NSCLC, 90.6%. Further, the growth in the test on SN12C renal is 73.6%; in the test with UO-31 renal it was 56.5%; in the test on TK-10 renal, 96%; with ACHN renal it was 80.9%; in the test with CAKI-1 renal, 81.1%; in the test with A498 renal it was 94.7%. The growth with CCRF-CEM leukemia was 91.6%; in the test on MOLT-4 leukemia, 68.4%.
On to `CC1CCN(S(=O)(=O)c2ccc(S(=O)(=O)N3CCCC(c4nc5c(nnn5Cc5cccc(Cl)c5)c(=O)[nH]4)C3)cc2)CC1` (stereo not given), for which the growth with HCT-15 colon was 36.1%; in the test with HT29 colon, 17.1%; in the test on SNB-75 CNS it was 21.6%; in the test with SNB-19 CNS it was 67.6%; in the test with U251 CNS it was 45.1%; with PC-3 prostate it was 47%. The growth in the test on SK-MEL-5 melanoma is 24.1%; in the test with UACC-62 melanoma, 40.2%; with LOX IMVI melanoma it was 42.4%; in the test with SK-MEL-28 melanoma, 62%; in the test on SK-MEL-2 melanoma, 46.9%; with EKVX NSCLC, 69.1%. The growth was 47.3% with SN12C renal; 43.1% in the test with UO-31 renal; 71.5% in the test with TK-10 renal; 71.7% with ACHN renal; 22.2% with CAKI-1 renal; 38% in the test with A498 renal. The results for the growth in the test on CCRF-CEM leukemia and in the test with MOLT-4 leukemia were 15.2% and 19.2%, respectively.
As to `Cc1c(O)cc(-c2cnc(Nc3ccccc3)s2)c(O)c1C`, the growth in the test on HCT-15 colon was 92.2%; in the test with HT29 colon it was 109%; in the test on SNB-75 CNS, 104%; in the test with SNB-19 CNS, 106%; with U251 CNS, 100%; in the test with PC-3 prostate, 76%. Moreover, the growth with SK-MEL-5 melanoma was 93.4%; with UACC-62 melanoma it was 78.1%; in the test with LOX IMVI melanoma, 78.3%; in the test on SK-MEL-28 melanoma it was 104%; with SK-MEL-2 melanoma, 99.4%; in the test with EKVX NSCLC, 87.9%. In addition, the growth is 94% in the test on SN12C renal; 86.9% in the test on UO-31 renal; 134% in the test with TK-10 renal; 91.6% with ACHN renal; 86.9% in the test on CAKI-1 renal; 75.1% in the test on A498 renal. The growth in the test on CCRF-CEM leukemia is 78.5%; in the test with MOLT-4 leukemia, 62.8%.
For `Cc1cc(S(=O)(=O)/N=C(\N)n2nc(C)c(C)c2C)c(SCc2ccccc2)cc1Cl`, the growth in the test on HCT-15 colon is 56.6%; in the test on HT29 colon it was 63.7%; with SNB-75 CNS, 79.4%; in the test on SNB-19 CNS it was 89.9%; with U251 CNS it was 60.8%; in the test on PC-3 prostate, 40.2%. Further, the growth with SK-MEL-5 melanoma is 94.7%; in the test with UACC-62 melanoma, 71.1%; with LOX IMVI melanoma it was 66.9%; in the test with SK-MEL-28 melanoma it was 91.4%; in the test with SK-MEL-2 melanoma, -12.3% (active); in the test with EKVX NSCLC it was 38.9%. The growth in the test with SN12C renal was 76.3%; in the test with UO-31 renal, 23.8%; in the test on TK-10 renal, 116%; in the test with ACHN renal, 71.2%; in the test with CAKI-1 renal, 71.9%; with A498 renal, 85.1%. Besides, the growth is 41.5% with CCRF-CEM leukemia and 46% in the test with MOLT-4 leukemia.
With `CS(=O)(=O)c1ccc(-c2cnn3ccc(-c4cccc(S(=O)(=O)C5CC5)c4)nc23)cc1`, the growth was 57% in the test with HCT-15 colon; 34% with HT29 colon; 14% with SNB-75 CNS; 67.3% with SNB-19 CNS; 68.7% in the test on U251 CNS; 40.3% with PC-3 prostate. Also, the growth in the test with SK-MEL-5 melanoma is 63.2%; with UACC-62 melanoma it was 53.3%; with LOX IMVI melanoma, 44.1%; in the test on SK-MEL-28 melanoma, 69.7%; in the test on SK-MEL-2 melanoma, 49.4%; with EKVX NSCLC it was 67.4%. Besides, the growth was 55.3% in the test with SN12C renal; 49.8% in the test with UO-31 renal; 45.8% with TK-10 renal; 54.7% in the test on ACHN renal; 52.2% in the test on CAKI-1 renal; 30% in the test with A498 renal. Besides, the growth with CCRF-CEM leukemia is 21.3%; in the test on MOLT-4 leukemia, 15.3%.
Regarding `COc1cc(-c2nccc3[nH]c(-c4ccc5cc[nH]c5c4)nc23)cc(OC)c1OC`, the growth with HCT-15 colon was -7.01% (active); with HT29 colon, -37.8% (active); in the test with SNB-75 CNS, 18.9%; in the test with SNB-19 CNS, 34.8%; with U251 CNS, -16.3% (active); in the test with PC-3 prostate, -0.946% (active). In addition, the growth is -38.4% (active) in the test with SK-MEL-5 melanoma; 27.4% in the test with UACC-62 melanoma; -67.5% (active) in the test on LOX IMVI melanoma; 42.1% in the test with SK-MEL-28 melanoma; 15.2% in the test on SK-MEL-2 melanoma; 30.9% in the test on EKVX NSCLC. Further, the growth in the test on SN12C renal was 30.9%; in the test with UO-31 renal, 13.6%; with TK-10 renal, 10.7%; with ACHN renal it was 2.78% (active); in the test on CAKI-1 renal it was 29.7%; in the test with A498 renal, -2.61% (active). For the same compound, the growth with CCRF-CEM leukemia is 5.28% (active); in the test on MOLT-4 leukemia, 18.5%.
